Reference: PubChem BioAssay (NCATS)
Calls of active or inactive are those of the source. The rule behind the calls is not given here. Numbered stars: 1 amine (or outer) side, 2 acyl side, 3 side chain; on linkers, the order of the positions; unused ones are H or OH. Bridge positions count the residues as written; N and C are the ends. Square brackets hold non-standard residues; d marks the D form. Peptide text beside a SMILES is read from it. I, II: the chains in the order shown. ξ: configuration not given here. Actinocin(9to1) = Cc1c2oc3c(C)ccc(C(=O)[*:1])c3nc-2c(C(=O)[*:2])c(N)c1=O; ξNMeV = CNC(C(=O)O)C(C)C; ξV = CC(C)C(N)C(=O)O; Sar = CNCC(=O)O

Legend:
[1] = Immunotoxin (HA22) sensitization/mitigation study. Vehicle arm (PBS) (AID 1159510)
[2] = Immunotoxin (SS1P) sensitization/mitigation study. Vehicle arm (DMEM) (AID 1159513)
Potency is the fitted concentration of half-maximal effect.

Row | SMILES | Potency [1] | Potency [2]
1 | O=C1C(Cl)=C(NCCN2CCOCC2)C(=O)c2ncccc21 | 2.35 µM (active) | 14.8 µM (active)
2 | CC(NC(=O)Cc1cc(F)cc(F)c1)C(=O)NC(C(=O)OC(C)(C)C)c1ccccc1 (stereo not given) | inactive | inactive
3 | C=CCc1cccc(/C=N/NC(=O)CN2CCN(Cc3ccccc3)CC2)c1O | 4.69 µM (active) | 13.2 µM (active)
4 | COc1ccc(-c2ccc3c(N4CCOCC4)nc(N4C[C@@H](C)O[C@@H](C)C4)nc3n2)cc1CO | 1.48 µM (active) | 0.105 µM (active)
5 | CC(C)c1ccc2c(c1)c(SC(C)(C)C)c(CC(C)(C)C(=O)O)n2Cc1ccc(Cl)cc1 | 13.2 µM (active) | 11.8 µM (active)
6 | CC1(C)Cc2c(-c3ccccc3)c(-c3ccc(Cl)cc3)c(CC(=O)O)n2C1 | 18.7 µM (active) | 16.6 µM (active)
7 | Cc1ccc(C(=O)N(CCCN)[C@@H](c2nc3cc(Cl)ccc3c(=O)n2Cc2ccccc2)C(C)C)cc1 | 0.0037 µM (active) | 0.0053 µM (active)
8 | Cc1[nH]c2ccccc2c1CCNCc1ccc(C=CC(=O)NO)cc1 | 0.0105 µM (active) | 0.0296 µM (active)
9 | NC(=O)c1ccc(-c2nc(-c3ccc4c(c3)OCCO4)c(-c3ccccn3)[nH]2)cc1 | 20.9 µM (active) | inactive
10 | Cc1n[nH]c(C)c1Cc1sc2c(c1C(=O)N1C[C@H](O)CO1)c(=O)n(C)c(=O)n2CC(C)C | 0.0019 µM (active) | inactive
11 | Fc1ccc(Cl)cc1-c1nc(Nc2ccncc2)c2nccnc2n1 | inactive | inactive
12 | O=C(Nc1ccc(F)c(C(F)(F)F)c1)Nc1nnc(-c2ccncc2)s1 | 2.09 µM (active) | 5.9 µM (active)
13 | O=C(C=Cc1cccnc1)NCCCCC1CCN(C(=O)c2ccccc2)CC1 | inactive | inactive
14 | Cn1cc(-c2[nH]c3cc(NC(=O)[C@H](N)C4CCCCC4)cc4c3c2C=NNC4=O)cn1 | 0.59 µM (active) | 1.87 µM (active)
15 | O=C(Nc1cccnc1)N1CCC(Cc2cccc(Oc3ccc(C(F)(F)F)cn3)c2)CC1 | 16.6 µM (active) | 6.62 µM (active)
16 | Cc1ccc(S(=O)(=O)Nc2cc(Cl)ccc2C(=O)Nc2nc(-c3ccccc3)cs2)cc1 | 5.9 µM (active) | 2.09 µM (active)
17 | CN(C)CCN(C)C(=O)c1ccc(NC(=O)Nc2ccc(-c3nc(N4CCOCC4)c4ccn(CC(F)(F)F)c4n3)cc2)cc1 | 1.48 µM (active) | 0.0264 µM (active)
18 | C=CC(=O)Nc1cccc(Oc2nc(Nc3ccc(N4CCN(C)CC4)cc3OC)ncc2Cl)c1 | 16.6 µM (active) | 23.5 µM (active)
19 | COc1cc2c(cc1OC)CN(CCc1ccc(NC(=O)c3cccc4c(=O)c5cccc(OC)c5[nH]c34)cc1)CC2 | 18.7 µM (active) | inactive
20 | CCN(CC)CCOc1ccc(Nc2ncc3cc(-c4c(Cl)cccc4Cl)c(=O)n(C)c3n2)cc1 | 1.18 µM (active) | 0.332 µM (active)
21 | O=C(C1CC1)N1CC[C@@H](Cn2c(-c3ccc(-c4ccc5occc5c4)cc3)nc3cnccc32)C1 | 20.9 µM (active) | 16.6 µM (active)
22 | CN(c1ncccc1CNc1nc(Nc2ccc3c(c2)CC(=O)N3)ncc1C(F)(F)F)S(C)(=O)=O | 1.48 µM (active) | 2.96 µM (active)
23 | COc1ccc2c(c1)CC[C@@H](CN(C)CC(=O)O)[C@H]2c1ccccc1 | inactive | inactive
24 | CC(C)c1ccccc1Cc1cc(C(=O)Nc2ccc(S(=O)(=O)c3ccccc3C(C)(C)C)cc2)c(O)c(O)c1O | 0.743 µM (active) | 3.72 µM (active)
25 | O=c1[nH]c(-c2ccc(C(F)(F)F)cc2)nc2c1CSCC2 | inactive | inactive
26 | Cc1ccc2c(c1)C(=O)[C@@]1(O)CCN(c3ccccc3)C1=N2 | inactive | inactive
27 | NC(=O)c1ccc(-c2nc(-c3ccc4c(c3)OCO4)c(-c3ccccn3)[nH]2)cc1 | inactive | inactive
28 | OC[C@H]1O[C@@H](n2cnc3c2NC=NC[C@@H]3O)C[C@H]1O | inactive | inactive

Row | SMILES | Potency [1] | Potency [2]
29 | COC(=O)[C@]12CCC(C)(C)C[C@@H]1[C@@H]1C(=O)C=C3[C@@]4(C)C=C(C#N)C(=O)C(C)(C)[C@@H]4CC[C@@]3(C)[C@]1(C)CC2 | 0.526 µM (active) | 0.833 µM (active)
30 | COc1cc2nc(N3CCCN(C)CC3)nc(NC3CCN(Cc4ccccc4)CC3)c2cc1OC | 2.09 µM (active) | 13.2 µM (active)
31 | c1ccc2c(CCNc3ccc(Nc4ccncc4)cc3)c[nH]c2c1 | 1.87 µM (active) | 20.9 µM (active)
32 | Cc1cc(Nc2nc(N[C@@H](C)c3ncc(F)cn3)ncc2Cl)n[nH]1 | inactive | inactive
33 | O=C1C(CCC(O)c2ccc(F)cc2)C(c2ccc(O)cc2)N1c1ccc(F)cc1 (stereo not given) | inactive | inactive
34 | Cc1cc(-c2ccc(CC(=O)Nc3ccc(-c4cccnc4)cc3)cc2)ccn1 | 18.7 µM (active) | 18.7 µM (active)
35 | O=C(O)CCC1CCC(c2cc(F)ccc2F)(S(=O)(=O)c2ccc(Cl)cc2)CC1 (stereo not given) | inactive | inactive
36 | COCC(=O)NCC=Cc1ccc2ncnc(Nc3ccc(Oc4ccc(C)nc4)c(C)c3)c2c1 | 23.5 µM (active) | 18.7 µM (active)
37 | Cc1c2oc3c(C)ccc(C(=O)N[C@@H]4C(=O)NC(C(C)C)C(=O)N5CCC[C@H]5C(=O)N(C)CC(=O)N(C)C(C(C)C)C(=O)O[C@@H]4C)c3nc-2c(C(=O)N[C@@H]2C(=O)NC(C(C)C)C(=O)N3CCC[C@H]3C(=O)N(C)CC(=O)N(C)C(C(C)C)C(=O)O[C@@H]2C)c(N)c1=O (stereo not given in full) (I: T[ξV]P[Sar][ξNMeV] / II: T[ξV]P[Sar][ξNMeV]; ester I:1-I:C, II:1-II:C; linker I:N-II:N via Actinocin(9to1)) | 0.0332 µM [activator] (active) | 0.003 µM (active)
38 | OCCn1cc(-c2cnc3nnn(Cc4ccc5ncccc5c4)c3n2)cn1 | inactive | inactive
39 | O=c1cc(N2CCOCC2)oc2c(-c3cccc4c3sc3ccccc34)cccc12 | 16.6 µM (active) | 29.6 µM (active)
40 | Cc1cc([C@@H](C)Nc2ccccc2C(=O)O)c2nc(N3CCOCC3)cc(=O)n2c1 | 14.8 µM (active) | 20.9 µM (active)
41 | N#Cc1ccc(NC(=O)Nc2ccccc2Br)c2n[nH]nc12 | 26.4 µM (active) | inactive
42 | CCc1cc(Nc2nccc(-c3c(-c4ccc(OC)c(C(=O)Nc5c(F)cccc5F)c4)nc4ccccn34)n2)c(OC)cc1N1CCC(N2CCN(S(C)(=O)=O)CC2)CC1 | 3.72 µM (active) | inactive
43 | Cc1nc(N)sc1-c1ccnc(Nc2ccc(N3CCOCC3)cc2)n1 | 5.9 µM (active) | 18.7 µM (active)
44 | CNC(=O)c1cc(Oc2ccc(NC(=O)Nc3cc(C(C)(C)C)nn3-c3ccc4ncccc4c3)c(F)c2)ccn1 | 6.62 µM (active) | 23.5 µM (active)
45 | Nc1ccccc1NC(=O)c1ccc(CNC(=O)OCc2cccnc2)cc1 | 0.526 µM (active) | 5.9 µM (active)
46 | O=C(C=Cc1cccc(S(=O)(=O)Nc2ccccc2)c1)NO | 0.264 µM (active) | 0.833 µM (active)
47 | CC(C)C(=O)Nc1ncc(-c2cc(C(F)F)nn2-c2c(Cl)cccc2Cl)s1 | 11.8 µM (active) | 18.7 µM (active)
48 | COc1nc(C)cnc1NS(=O)(=O)c1cccnc1-c1ccc(-c2nnco2)cc1 | inactive | inactive
49 | Nc1cccc(S(=O)(=O)N2CCCN(S(=O)(=O)c3ccc4c(c3)OCCO4)CC2)c1 | inactive | inactive
50 | CCC=CC[C@H]1C(=O)CC[C@@H]1CC(=O)OC | inactive | inactive
51 | COc1cc(Oc2ccnc3cc(OC)c(OC)cc23)ccc1NC(=O)NC(C)c1nccs1 (stereo not given) | 16.6 µM (active) | 20.9 µM (active)
52 | C1Cc2[nH]nc(-c3nn[nH]n3)c2C1 | inactive | inactive
53 | CC=C1NC(=O)[C@H]2CSSCCC=C[C@H](CC(=O)N[C@H](C(C)C)C(=O)N2)OC(=O)[C@H](C(C)C)NC1=O | 0.0017 µM (active) | 0.0019 µM (active)
54 | CC(C)(C)c1cc(C(=O)O)c(NC(=O)Nc2ccc3[nH]ncc3c2)s1 | inactive | inactive
55 | Nc1ccccc1NC(=O)c1ccc(CNc2nccc(-c3cccnc3)n2)cc1 | 0.132 µM (active) | 0.187 µM (active)
